BAZ2B block = blocks human BAZ2B | Q9UIF8 | AlphaScreen BAZ2B-H3K14Ac peptide displacement | Potency, µM (doses to about 114 µM), most hits filed as inhibitors | hit rate 4.4% among 360,000 | AID 504333; also: nearly all actives have a fitted effect of over 60% in size
Target sequence (Q9UIF8 whole entry, looked up): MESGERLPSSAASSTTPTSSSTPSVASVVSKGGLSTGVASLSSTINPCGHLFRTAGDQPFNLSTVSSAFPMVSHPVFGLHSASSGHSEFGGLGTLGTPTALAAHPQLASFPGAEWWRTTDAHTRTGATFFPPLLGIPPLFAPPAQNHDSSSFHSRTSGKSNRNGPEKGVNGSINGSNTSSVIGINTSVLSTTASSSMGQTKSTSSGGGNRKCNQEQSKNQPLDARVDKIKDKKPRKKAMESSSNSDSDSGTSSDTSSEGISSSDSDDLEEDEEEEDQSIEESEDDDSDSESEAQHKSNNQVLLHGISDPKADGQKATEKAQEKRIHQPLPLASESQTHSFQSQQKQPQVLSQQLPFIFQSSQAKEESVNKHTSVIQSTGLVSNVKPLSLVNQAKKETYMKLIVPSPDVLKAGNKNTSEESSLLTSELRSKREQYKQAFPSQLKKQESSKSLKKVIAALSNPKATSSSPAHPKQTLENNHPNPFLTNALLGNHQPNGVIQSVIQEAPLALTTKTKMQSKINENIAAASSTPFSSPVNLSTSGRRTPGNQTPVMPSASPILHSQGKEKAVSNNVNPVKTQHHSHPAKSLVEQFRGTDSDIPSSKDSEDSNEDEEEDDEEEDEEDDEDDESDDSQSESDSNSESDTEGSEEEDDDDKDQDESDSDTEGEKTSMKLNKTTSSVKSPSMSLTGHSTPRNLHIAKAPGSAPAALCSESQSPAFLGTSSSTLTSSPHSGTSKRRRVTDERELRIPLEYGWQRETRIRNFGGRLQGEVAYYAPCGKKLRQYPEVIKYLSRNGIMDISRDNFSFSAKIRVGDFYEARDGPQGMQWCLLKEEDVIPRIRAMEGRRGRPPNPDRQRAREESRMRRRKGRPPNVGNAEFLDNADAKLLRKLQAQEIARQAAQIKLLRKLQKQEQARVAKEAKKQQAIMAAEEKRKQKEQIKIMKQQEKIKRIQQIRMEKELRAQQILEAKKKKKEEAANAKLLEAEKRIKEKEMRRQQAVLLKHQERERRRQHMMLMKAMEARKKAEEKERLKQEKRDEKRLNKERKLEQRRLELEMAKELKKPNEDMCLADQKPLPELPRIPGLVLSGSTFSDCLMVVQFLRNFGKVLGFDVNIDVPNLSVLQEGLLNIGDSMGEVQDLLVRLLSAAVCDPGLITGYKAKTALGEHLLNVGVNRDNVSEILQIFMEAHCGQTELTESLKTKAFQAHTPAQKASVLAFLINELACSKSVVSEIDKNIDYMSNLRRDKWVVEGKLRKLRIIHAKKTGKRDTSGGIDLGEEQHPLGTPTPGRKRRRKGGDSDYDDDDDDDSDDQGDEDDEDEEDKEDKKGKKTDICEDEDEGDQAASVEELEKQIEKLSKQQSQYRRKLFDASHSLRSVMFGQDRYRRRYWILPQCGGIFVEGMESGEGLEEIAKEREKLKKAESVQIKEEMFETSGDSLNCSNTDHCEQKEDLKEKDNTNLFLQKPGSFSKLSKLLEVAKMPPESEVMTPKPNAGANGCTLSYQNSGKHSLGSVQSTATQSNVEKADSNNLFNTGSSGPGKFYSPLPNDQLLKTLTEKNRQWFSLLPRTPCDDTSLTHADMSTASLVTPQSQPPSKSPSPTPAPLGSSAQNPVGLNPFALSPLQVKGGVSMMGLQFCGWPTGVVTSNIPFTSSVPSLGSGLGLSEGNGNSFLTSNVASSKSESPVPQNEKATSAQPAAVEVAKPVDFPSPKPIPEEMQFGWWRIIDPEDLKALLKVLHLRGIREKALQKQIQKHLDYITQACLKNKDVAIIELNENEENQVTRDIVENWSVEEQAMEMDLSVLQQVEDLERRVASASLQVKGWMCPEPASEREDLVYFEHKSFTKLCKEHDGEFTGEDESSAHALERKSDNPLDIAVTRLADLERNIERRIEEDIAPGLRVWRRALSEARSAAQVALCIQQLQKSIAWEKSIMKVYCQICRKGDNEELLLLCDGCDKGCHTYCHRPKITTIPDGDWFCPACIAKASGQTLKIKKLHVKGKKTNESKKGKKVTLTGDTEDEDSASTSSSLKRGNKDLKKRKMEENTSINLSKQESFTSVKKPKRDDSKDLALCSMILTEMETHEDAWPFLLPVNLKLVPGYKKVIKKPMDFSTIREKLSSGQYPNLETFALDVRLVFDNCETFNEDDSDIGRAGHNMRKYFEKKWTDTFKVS
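Multi-concentration screen (max 110 uM) measuring displacement of acetylated histone H3 peptide from BAZ2B by AlphaScreen, using 50 nM protein, 50 nM peptide and 10 ug/mL streptavidin donor plus Ni-chelate acceptor beads.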
Sfp PPTase inh = inhibitors of Bacillus subtilis Sfp phosphopantetheinyl transferase; Q9F4F7; Biochemical Sfp PPTase activity, qHTS; Potency, µM, actives largely listed as inhibitors; hit rate 3.5% among 310,000;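 also: the enzyme is Sfp with the accession as filed and its product quenches rhodamine fluorescence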
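Fluorescence-quenching assay with 15 nM Sfp, 5 uM rhodamine-CoA and 12.5 uM BHQ-2-labelled ybbR peptide in pH 7.6 Hepes/MgCl2 buffer. Enzyme was pre-incubated with compound for 15 min at room temperature. Rate was taken from the 30-min fluorescence change (525/598 nm).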
HP1b binding inh = HP1-beta chromodomain-methylated histone interaction inhibition. P83916. AlphaScreen HP1-beta / biotin-H3K9me3 peptide binding. Potency, µM (highest dose often 114 µM), actives largely listed as inhibitors. hit rate 0.56% among 390,000. AID 540317; also: nearly all actives have a fitted effect of over 70% in size
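AlphaScreen: HP1-beta (50 nM) preformed 30 min with biotin-H3(1-18)K9me3 peptide (50 nM) in PBS pH 7.4, 0.01% Tween-20. Compound added for 30 min at RT, then streptavidin donor/nickel chelate acceptor beads (10 ug/mL) for 30 min.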
JMJD2A Tudor = inhibitors of human JMJD2A Tudor domain; O75164; AlphaScreen JMJD2A-Tudor / H3K4me3 peptide binding; Potency, µM (titrated, usually from 114 µM), usual class: inhibitors; hit rate 4.4% among 390,000; AID 504339; also: nearly all actives have a fitted effect of over 50% in size
G9a inh = G9a (human) methyltransferase inhibition; Q96KQ7; G9a H3K9 monomethylation, AlphaScreen, 2 h; Potency, µM (titrated, usually from 102 µM), actives largely listed as inhibitors; hit rate 8.8% among 350,000; also: nearly all actives have a fitted effect of over 75% in size
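Quantitative HTS format: methyltransferase activity on a biotin-tagged H3K9 peptide is measured by AlphaScreen, using a rabbit anti-monomethyl-H3K9 antibody with streptavidin donor and anti-IgG acceptor beads. Final levels are 20 nM enzyme, 500 nM peptide, 20 uM SAM; 2 h RT.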
Numbers stand for hits; - = inactive; ? = inconclusive; . = no result given; [ ] = another dose, or the depositor's remark. An excerpt weighted towards active compounds, which were near 12% of everything screened. Calls follow the shape of the dose curve; as a rule, active = well fitted curve in the direction sought with a large enough effect; inconclusive = small, poorly fitted or top-dose-only effect, or another doubt; inactive = no such curve, though single readings can be large; an effect the other way counts as inactive or inconclusive.

SMILES	BAZ2B block	Sfp PPTase inh	HP1b binding inh	JMJD2A Tudor	G9a inh
CC(Sc1nc2ccccc2c(=O)n1CC1CCCO1)C(=O)N(C)c1ccccc1 (stereo unspecified)	-	.	-	-	-
Nc1nc(CN2CCc3ccccc3C2)nc(Nc2ccccc2)n1	50µM	-	-	79µM	?
O=C(COc1ccccc1)NCC(=O)N1CCCC1	-	-	-	-	-
CCOC(=O)C1CCCN(S(=O)(=O)c2cc(-c3onc(C)c3C)ccc2OC)C1 (stereo unspecified)	-	.	-	-	-
CSc1nnc(CNC(=O)C23CC4CC(CC(C4)C2)C3)n1Cc1ccccc1	-	-	-	-	-
Cc1ccccc1NC(=O)CSc1c(C(C)C)cnc2c1c(=O)n(C)c(=O)n2C	-	.	-	-	-
Cc1ccc(S(=O)(=O)N2CCOCC2)cc1NC(=O)CN1CCN(c2ccc(O)cc2)CC1	?	39.8µM	?	25.1µM	?
CCN(CC)c1ccc(N2C(=O)CSC2=S)cc1	-	-	?	50µM	-
Cc1cc(=O)n2[nH]c(CCC(=O)O)nc2n1	-	-	-	-	-
COc1ccc(S(=O)(=O)Nc2c3ccccc3nc(=O)n2-c2ccccc2)cc1	-	-	-	-	-
O=C(Nc1ccc2c(c1)OCCO2)c1cccnc1	?	-	-	89.1µM	-
CC1(C)Cc2nc3sc4c(N(CCO)CCO)nnnc4c3cc2CO1	-	-	-	-	-
CCn1nc(C(=O)NCCc2ccc3c(c2)OCCO3)c2ccccc2c1=O	.	.	-	-	.
COCCn1c(=O)c(CCc2ccccc2)nc2cnc(Oc3ccc(OC)cc3)nc21	.	-	.	.	-[0.501 µM]
O=c1nc(/C=C/c2ccc(O)c(O)c2)oc2ccccc12	?	-	-	-	40µM
COc1cc(C(c2c(C)[nH][nH]c2=O)c2c(C)[nH][nH]c2=O)ccc1OS(=O)(=O)c1ccc(C)cc1	-	-	-	-	2.8µM
CC(=O)c1c(-c2ccccc2)[nH]c2ccccc12	-	-	-	-	-[0.501 µM]
O=c1c2ccccc2nc(-c2ccccc2O)n1Cc1ccccc1	.	.	.	79.4µM	.
CCOc1cc(C(=O)Nc2cccc(-c3nc4ccccc4o3)c2)cc(OCC)c1OCC	-	.	-	-	-
Cc1cc(C)c2sc(C)[n+](CCCS(=O)(=O)[O-])c2c1	-	2.5µM	-	-	-
CCOC(=O)Cn1c(=O)oc2cc(S(=O)(=O)Nc3cc(OCC)ccc3OCC)ccc21	-	-	-	-	-
COc1ccccc1NC(=S)NNC(=O)c1nn(C)c(C)c1Br	-	-	-	-	11.2µM
COc1ccc(OCC(=O)Nc2ccc(N3CCN(C(=O)c4ccccc4)CC3)c(Cl)c2)cc1	-	-	-	-	.
Cc1cccc(C(=O)OCC(=O)NC(=O)c2ccccc2)c1O	79µM	.	-	-	-[0.501 µM]
COc1ccc(N(C(=O)c2ccco2)C(C(=O)NC2CCCC2)c2cccs2)cc1OC (stereo unspecified)	-	40µM	-	-	?
SMILES	BAZ2B block	Sfp PPTase inh	HP1b binding inh	JMJD2A Tudor	G9a inh
COc1cccc2sc(NNC(=O)C3COc4ccccc4O3)nc12 (stereo unspecified)	.	79µM	-	-	?
Cc1cccc(OC(=O)n2c(=S)oc3cc(Cl)ccc32)c1	-	-	-	79µM	2.8µM
COc1ccc(-n2c(CN3CCN(c4ccccc4OC)CC3)nc3ccc([N+](=O)[O-])cc3c2=O)c(OC)c1	?	-	-	?	44.7µM
Cc1ccc(-n2c(N)c(C(=O)N3CCOCC3)sc2=S)cc1	-	-	-	?	?
CCc1cc2c(cc3c(=O)n(CC(=O)NC4CCC(C)CC4)ncn32)s1 (stereo unspecified)	-	.	-	-	-
CCN(CC)c1ccc(NC(=O)c2ccc(NC(=O)C3CCCO3)cc2)c(C)c1 (stereo unspecified)	-	-	-	-	8.9µM
COc1cccc(OCC(O)CN2CCN(c3ccccn3)CC2)c1 (stereo unspecified)	-	-	-	-	44.7µM
COc1ccccc1N1CCN(C(=O)c2ccc([N+](=O)[O-])s2)CC1	-	-	-	-	45µM
COc1cc(OC)c2ccc(=O)oc2c1C(CCN1CCCCC1)c1ccc(N(C)C)cc1 (stereo unspecified)	39.8µM	-	-	35.5µM	?
CCOC(=O)C(Cc1ccc(NC(=O)/C(=C/c2ccc(OC(C)=O)cc2)NC(C)=O)cc1)N1C(=O)c2ccccc2C1=O (stereo unspecified)	-	-	-	89.1µM	-
COc1ccc2sc(-c3ccccc3OC)c(C#Cc3cncn3C)c2c1	.	.	-	39.8µM	.
O=C(Oc1ccc(F)cc1)c1cccnc1	-	-	-	-	-
CN1C(=O)/C(=C2\SC(N)=NC2=O)c2ccccc21	-	56µM	-	?	?
O=c1c2c(-c3ccccc3)csc2nc2n1CCC2	-	32µM	-	-	-[12.7 µM]
Cc1cc(NCCCN2CCOCC2)n2nc(C)c(-c3ccccc3)c2n1	-	-	-	-	-
CNC(=O)CSc1nnc(NC(=O)Nc2ccccc2)s1	-	.	-	-	16µM
O=C(NNc1cccc(Cl)n1)Nc1cccc(Cl)c1	-	-	-	-	?
Cc1n[nH]c(=O)c2c(NC(=O)CSc3nnc(-c4ccncc4)n3C)oc(C)c12	-	-	-	?	-
CS(=O)(=O)N1CCN(C2C3CC4CC(C3)CC2C4)CC1 (stereo unspecified)	-	-	?	10µM	.
O=C(CC1C(=O)NCCN1Cc1ccccc1C(F)(F)F)NC1CCCCCC1 (stereo unspecified)	-	-	-	-	45µM
O=C(CN1C(=O)C(=O)N(Cc2ccccc2)C1=O)Nc1ccc(OC(F)F)cc1	-	.	-	-	-[2.33 µM]
COc1ccc([C@H]2C(C(=O)O)=C[C@@H](CC3CCCC3)N2S(=O)(=O)c2ccc(C)cc2)cc1OC	.	.	-	-	.
C=C1c2ccccc2O[C@H](C(=O)OCC)C1OC (mixture of isomers)	.	-	.	.	-
Cc1cccc(C(=O)NC(=S)Nc2ccc(Cc3ccncc3)cc2)c1	?	-	-	?	31.6µM
COc1ccccc1N(C(=O)CNC(=O)c1ccco1)C(C(=O)NC1CCCCC1)c1ccncc1 (stereo unspecified)	-	-	-	-	-
SMILES	BAZ2B block	Sfp PPTase inh	HP1b binding inh	JMJD2A Tudor	G9a inh
CCCN1C(=O)/C(=C\C=C2/C=CN(CC)c3ccccc32)SC1=S	?	7.1µM	?	?	7.9µM
CCOc1ccccc1N1CCN(S(=O)(=O)CC)CC1	-	-	-	-	39.8µM
Cc1ccccc1NC(=S)N/N=C1\CC(C)(C)Oc2ccc(O)cc21	?	-	?	39.8µM	35.5µM
CC(=O)C1=C(C)NC(SCC(=O)c2cc(Cl)ccc2Cl)=C(C#N)C1c1ccco1 (stereo unspecified)	-	35µM	-	?	32µM
Cc1ccc(Cl)cc1N(C)C(=O)c1cc2ccc3cccnc3c2[nH]1	-	.	-	?	-
C/C=C/Cn1c(N(C)Cc2ccccc2)nc2c1c(=O)[nH]c(=O)n2C	-	-	-	-	50µM
COc1ccc(NC(=O)c2ccco2)cc1NC(=O)c1cc(OC)c(OC)c(OC)c1	-	.	-	-	-
CCOc1ccc(NC(=S)/C(=C(\[O-])c2ccc(C)c([N+](=O)[O-])c2)[n+]2ccccc2)cc1	?	-	-	-	?
Cn1c(=O)c([N+](=O)[O-])c(NCc2ccccc2)c2ccccc21	-	-	-	-	50µM
